# Bioassay records as filed in PubChem.
# The list is not random: actives were taken first. Their share in the collection is about 1.8%.
# H9c2 protect: myocardial damage modulation in H9c2 cells; AID 588492; H9c2 cardiomyocytes, H2O2 injury protection, ATPLite, 2 h; protection from H2O2 cell death, % at 20 µM; actives 0.63% (n = 360,000);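 active = compounds giving at least 50% protection of heart cells from peroxide-induced death in the single-dose screen, raw or plate-pattern-corrected value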
# Neddyl block: blocks human cullin neddylation; actives 0.58% (n = 360,000); AID 651699; P61081+Q13564; TR-FRET cullin neddylation, biochemical; inhibition, % at 25 µM; in the data active = inhibition above about 36%
# HDAC3 inh: inhibitors of human histone deacetylase 3 | O15379 | recombinant HDAC3, fluorogenic peptide/trypsin coupled, fluorescence | inhibition, % at 8.3 µM | actives 0.15% (n = 320,000); in the data active = inhibition above about 26%, passing the limit was not always enough; inconclusive = no clear call, values can overlap the other calls
# GRK2 aptamer HTS: blocks RNA aptamer binding to human GRK2 | inhibition of aptamer binding, % at 10 µM | bead flow cytometry, FAM-aptamer displacement from GRK2 | actives 0.59% (n = 330,000) | P25098;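 active = inhibition of aptamer binding above 40%, roughly 3 SD of noise, on plates passing a quality check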;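 note: median bead fluorescence of bound FAM aptamer so fluorescent compounds give negative values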
# Target sequence (P25098 whole entry, looked up): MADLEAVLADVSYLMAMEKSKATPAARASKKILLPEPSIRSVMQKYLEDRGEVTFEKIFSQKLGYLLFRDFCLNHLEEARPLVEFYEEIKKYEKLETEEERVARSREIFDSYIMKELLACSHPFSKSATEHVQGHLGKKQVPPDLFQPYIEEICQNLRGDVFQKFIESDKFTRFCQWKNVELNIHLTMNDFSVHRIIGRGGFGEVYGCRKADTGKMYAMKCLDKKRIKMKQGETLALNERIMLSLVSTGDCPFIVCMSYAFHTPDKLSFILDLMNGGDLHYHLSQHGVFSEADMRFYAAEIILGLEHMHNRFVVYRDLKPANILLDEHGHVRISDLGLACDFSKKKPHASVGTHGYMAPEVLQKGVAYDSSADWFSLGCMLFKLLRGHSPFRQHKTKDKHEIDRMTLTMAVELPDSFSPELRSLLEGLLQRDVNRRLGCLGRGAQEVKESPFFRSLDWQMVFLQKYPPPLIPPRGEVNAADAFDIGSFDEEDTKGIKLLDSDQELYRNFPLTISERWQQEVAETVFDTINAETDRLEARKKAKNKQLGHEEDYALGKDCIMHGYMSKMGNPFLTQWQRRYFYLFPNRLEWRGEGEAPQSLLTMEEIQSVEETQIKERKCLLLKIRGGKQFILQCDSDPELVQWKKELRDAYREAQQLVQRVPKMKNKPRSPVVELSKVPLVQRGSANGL
# Hits are given with their value; – = inactive; ? = inconclusive; · = no result shown; ! = not confirmed by another sample.
SMILES,H9c2 protect,Neddyl block,HDAC3 inh,GRK2 aptamer HTS
CN(C)[C@@H]1C(=O)C(C(N)=O)=C(O)[C@@]2(O)C(=O)C3=C(O)c4c(O)cccc4[C@@](C)(O)[C@H]3[C@H](O)[C@@H]12,–,–,–,57.0!
O=c1c2ccccc2nc(CSc2ncnc3nc[nH]c23)n1-c1ccc(Cl)c(Cl)c1,67.6,–,–,–
Cc1cccc(NP(=O)(Oc2ccccc2F)Oc2ccccc2F)c1,–,–,–,–
CN(C)[C@@H]1C(=O)C(C(N)=O)=C(O)[C@@]2(O)C(=O)C3=C(O)c4c(O)cccc4[C@@](C)(O)C3C[C@@H]12 (stereo partly drawn),–,–,–,–
O=C(N/N=C/c1c(O)n(Cc2ccc(F)cc2)c(=O)[nH]c1=O)c1ccccc1O,–,–,–,–
CCN(CC)c1ccc(N=Cc2c(O)n(-c3ccccc3)c(=O)[nH]c2=O)cc1,–,–,–,100.0
CCOP(=S)(OCC)SCC(=O)NC(C)(CC)C(=O)O (stereo not drawn),–,–,–,–
CC(O)C1C=CC=CC(=O)OC2CC3OC4C5OC5(C)CCC4(COC(=O)C4OC4(C)C(O)CO1)C2(C)C31CO1 (stereo not drawn),–,–,·,·
COc1cccc(NP(=O)(Oc2ccc(Cl)cc2)Oc2ccc(Cl)cc2)c1,–,–,–,–
c1ccc([C@@H]2CO2)cc1,–,–,–,–
CNCC[C@@H](Oc1ccc(C(F)(F)F)cc1)c1ccccc1,–,–,–,–
CC1=CC2OC3CC4OC(=O)C=CC=CC(C(C)O)OCC(O)C(C)CC(=O)OCC2(CC1O)C4(C)C31CO1 (stereo not drawn),–,–,·,·
CCN(CC)P(c1n(C)cc[n+]1C)N(CC)CC,–,–,–,–
CCCc1cc(=O)oc2cc(OCC(=O)N3CCC(C(=O)O)(c4ccccc4)CC3)ccc12,–,40.6,–,–
O=C1NC(=S)N(c2ccccc2)C(=O)/C1=C/c1ccco1,–,–,–,43.0
CCOP(=S)(OCC)Oc1cc(C)nc(C(C)C)n1,–,–,·,·
NCCc1cc(O)c(O)cc1O,–,–,·,·
NNCc1cccc(O)c1,–,–,–,–
CSc1nc(Cl)c(Br)c(N2CC2)n1,50.7,–,·,·
NC(Cc1cc(O)c(O)cc1O)C(=O)O (stereo not drawn),·,·,–,71.0
NC(N)=Nc1ccc2[nH]c3c(c2c1)C[C@@]1(O)[C@H]2Cc4ccc(O)c5c4[C@@]1(CCN2CC1CC1)[C@H]3O5,–,–,59.6,–
O=c1[nH]c2ccccc2n1CCCN1CCC(n2c(=O)[nH]c3cc(Cl)ccc32)CC1,62.8,–,–,–
CCOC(=O)c1c(-n2c(C)cc(C=C3C(=O)NC(=S)NC3=O)c2C)sc2c1CCCC2,–,–,–,–
COc1cc2c(cc1O)C[C@H]1NCCc3cc4c(c-2c31)OCO4,–,24.5,–,–
CCOP(=O)(OCC)C(O)c1cccc([N+](=O)[O-])c1 (stereo not drawn),–,–,–,–
SMILES,H9c2 protect,Neddyl block,HDAC3 inh,GRK2 aptamer HTS
COc1ccc(CCNC(=O)c2c(N)n(CCN3CCOCC3)c3nc4ccccc4nc23)cc1OC,56.8,·,–,–
CCC(c1nnnn1Cc1ccccc1)N1CCC(n2c(=O)[nH]c3ccccc32)CC1 (stereo not drawn),51.1,–,·,·
O=C(N/N=C/c1c(O)n(Cc2ccccc2)c(=O)[nH]c1=O)c1ccccc1O,–,41.0,–,–
CC1=CC2OC3CC4OC(=O)C=CC=CC(=O)OCCC(C)C(O)C(=O)OCC2(CC1O)C4(C)C31CO1 (stereo not drawn),53.7,–,·,·
Cc1ccc(NP(=O)(Oc2ccccc2F)Oc2ccccc2F)cc1C,–,–,29.6,–
C[CH2][Hg][S]c1ccccc1C(=O)O,–,–,55.8,–
CCCCCn1c(N)c(C(=O)NCCN2CCOCC2)c2nc3ccccc3nc21,–,·,–,–
COc1ccccc1OP(=O)(Nc1cccnc1)Oc1ccccc1OC,60.0,–,–,–
Cc1c(/C=N/O)c2ccccc2n1C,–,–,?,–
C=C1C(C)C2C(Cc3ccccc3)NC(=O)C23OC(=O)/C=C/C(O)CCCC(C)C/C=C/C3C1O (stereo not drawn),56.6,–,·,·
CC(=O)OC1C(=O)OCC23CCC4(C)OC4C2OC2CC(OC(=O)C=CC=CC(=O)OCCC1C)C3(C)C21CO1 (stereo not drawn),55.8,–,·,·
C=CCn1c(O)c(C(CC)=NCc2ccco2)c(=O)[nH]c1=O,–,–,–,–
CCC(C)N1C(=O)NC(=O)C2(Cc3c(ccc4ccccc34)N(C)C2)C1=O (stereo not drawn),68.6,–,–,–
CCOP(=O)(OCC)c1ccc(OP(=O)(c2cccc([N+](=O)[O-])c2)c2cccc([N+](=O)[O-])c2)cc1,–,–,56.6,–
